What was measured:
Conditions in all cases: concentration: 1 μM, replicates: in singlicate; n = 1
CDK2 = tested on: CDK2
CDK3 = tested on: CDK3
CDK4-cyclinD1 = tested on: CDK4-cyclinD1
CDK4-cyclinD3 = tested on: CDK4-cyclinD3
CDK4 = tested on: CDK4
CDK5 = tested on: CDK5
CDK7 = tested on: CDK7
CDK8 = tested on: CDK8
CDK9 = tested on: CDK9
CDKL1 = tested on: CDKL1
CDKL2 = tested on: CDKL2
CDKL3 = tested on: CDKL3
CDKL5 = tested on: CDKL5
CHEK1 = tested on: CHEK1
CHEK2 = tested on: CHEK2
CIT = tested on: CIT
CLK1 = tested on: CLK1
CLK2 = tested on: CLK2
CLK3 = tested on: CLK3
CLK4 = tested on: CLK4
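Also: KINOMEscan kinase panel screen.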

Structure (SMILES)	%Inh (CDK2)	%Inh (CDK3)	%Inh (CDK4-cyclinD1)	%Inh (CDK4-cyclinD3)	%Inh (CDK4)	%Inh (CDK5)	%Inh (CDK7)	%Inh (CDK8)	%Inh (CDK9)	%Inh (CDKL1)	%Inh (CDKL2)	%Inh (CDKL3)	%Inh (CDKL5)	%Inh (CHEK1)	%Inh (CHEK2)	%Inh (CIT)	%Inh (CLK1)	%Inh (CLK2)	%Inh (CLK3)	%Inh (CLK4)
NC(=O)c1sc(-n2cnc3ccccc32)cc1OCc1ccccc1F [GSK1024306]	0%	0%	0%	0%	33%	0%	0%	37%	0%	10%	22%	0%	0%	0%	0%	39%	37%	0%	0%	42%
O=C(Nc1ccccc1F)NC1CCN(c2ccnc(Nc3ccc(F)cc3)n2)C1 (stereo not shown) [GSK1379722]	0%	16%	0%	2%	31%	0%	0%	22%	0%	18%	30%	0%	0%	8%	0%	2%	21%	0%	24%	17%
CS(=O)(=O)CCNCc1nc(-c2ccc3ncnc(Nc4ccc(OCc5cccc(F)c5)c(Cl)c4)c3c2)cs1.Cl [GW583340]	0%	0%	0%	0%	34%	0%	0%	3%	10%	0%	2%	0%	0%	0%	0%	23%	33%	0%	12%	0%
Cl.Fc1ccccc1COc1ccc(Nc2ncnc3ccc(-c4nnc(C(F)(F)F)o4)cc23)cc1Cl [GW424170]	0%	0%	0%	0%	26%	0%	0%	29%	0%	3%	0%	0%	0%	5%	7%	11%	31%	0%	4%	13%
CS(=O)(=O)CCNCc1ccc(-c2ccc3ncnc(Nc4ccc(OCc5ccccc5)c(Cl)c4)c3c2)o1.Cl [GW574783]	5%	10%	21%	0%	0%	0%	0%	43%	0%	0%	11%	0%	0%	6%	0%	23%	0%	0%	0%	21%
CSc1ccc(NC2=C(c3ccccc3Cl)C(=O)NC2=O)cc1 [SB-342411]	10%	26%	61%	30%	0%	0%	43%	7%	0%	13%	14%	0%	0%	0%	0%	23%	74%	88%	43%	53%
FC(F)(F)c1ccc(-c2cc(-c3c[nH]nc3-c3ccccn3)ccn2)cc1 [GW599550]	2%	20%	11%	0%	35%	0%	0%	32%	0%	2%	21%	0%	0%	0%	16%	37%	8%	4%	5%	29%
COC(=O)c1c(-c2ccccc2)c2cc(Cl)ccc2c(=O)n1Cc1ccc(S(C)(=O)=O)cc1	0%	0%	0%	4%	0%	7%	10%	0%	7%	9%	0%	0%	33%	0%	10%	4%	3%	0%	10%	10%

Source: PMC5540273 (PLoS ONE, 2017)
